BoNT-A LC inh2: inhibitors of Botulinum neurotoxin A light chain protease; multiplex microsphere protease substrate cleavage, flow cytometry; inhibition, % at 10 µM; 0.17% of 360,000 active; note: plate controls were buffer without enzyme for full effect and enzyme alone for no effect
3CLpro inhibitor: SARS-CoV 3CLpro protease inhibition; P0C6X7; 0.14% of 290,000 active; inhibition, % at 6 µM; recombinant SARS-CoV 3CLpro, quenched FRET peptide cleavage; in the data active = inhibition above about 12%
BoNT F protease: inhibitors of Botulinum neurotoxin F light chain protease; Multiplex microsphere protease cleavage assay, flow cytometry; inhibition, % at 10 µM; 0.22% of 360,000 active; AID 588497; in the data active = inhibition above about 35%, passing the limit was not always enough; inconclusive = no clear call, values can overlap the other calls; note: plate controls were buffer without enzyme for full effect and enzyme alone for no effect
Autofluor counter: flagged as autofluorescent in microsphere protease counterscreen; compound autofluorescence counterscreen, microsphere flow cytometry; stronger effect = higher value; fluorescence intensity (concentration not given with the values); 3.1% of 360,000 active; AID 624483; in the data active = fluorescence intensity above about 16000; inconclusive = no clear call, values can overlap the other calls
Anthrax LF prot: inhibitors of Bacillus anthracis lethal factor protease. P15917. multiplex microsphere protease cleavage assay, LF. inhibition, % at 10 µM. 0.12% of 360,000 active; note: plate controls were buffer without enzyme for full effect and enzyme alone for no effect
Target sequence (P15917 whole entry, looked up): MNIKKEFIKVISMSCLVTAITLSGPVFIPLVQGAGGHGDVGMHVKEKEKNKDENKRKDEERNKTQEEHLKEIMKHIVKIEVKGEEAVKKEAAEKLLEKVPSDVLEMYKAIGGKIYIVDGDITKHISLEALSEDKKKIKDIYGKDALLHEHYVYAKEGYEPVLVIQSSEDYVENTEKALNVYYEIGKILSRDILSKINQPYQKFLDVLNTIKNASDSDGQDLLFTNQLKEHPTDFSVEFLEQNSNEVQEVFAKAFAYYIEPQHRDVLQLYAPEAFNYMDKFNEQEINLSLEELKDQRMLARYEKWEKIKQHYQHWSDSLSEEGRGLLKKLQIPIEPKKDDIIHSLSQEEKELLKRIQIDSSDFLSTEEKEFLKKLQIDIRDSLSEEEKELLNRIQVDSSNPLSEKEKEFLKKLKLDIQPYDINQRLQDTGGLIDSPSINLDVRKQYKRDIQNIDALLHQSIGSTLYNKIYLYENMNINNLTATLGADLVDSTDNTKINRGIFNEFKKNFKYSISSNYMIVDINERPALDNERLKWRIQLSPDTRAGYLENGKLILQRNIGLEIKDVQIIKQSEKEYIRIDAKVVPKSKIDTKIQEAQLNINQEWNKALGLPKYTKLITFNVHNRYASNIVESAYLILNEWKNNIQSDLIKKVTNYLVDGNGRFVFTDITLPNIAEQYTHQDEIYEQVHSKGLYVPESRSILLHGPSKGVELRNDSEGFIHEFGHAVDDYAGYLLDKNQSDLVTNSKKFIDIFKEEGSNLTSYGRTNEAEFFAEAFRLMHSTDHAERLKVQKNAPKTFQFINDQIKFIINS
* marks the source's active call; other numbers are inactive results; ? = inconclusive; . = no result shown. Sampled rows, rich in hits. Any-hit rate of the full collection: about 3.5%. Cut-off read from the data, not from the text of the source, unless noted: active = inhibition above about 30%; inconclusive = no clear call, values can overlap the other calls; inactive = below that.

SMILES | BoNT-A LC inh2 | 3CLpro inhibitor | BoNT F protease | Autofluor counter | Anthrax LF prot
COc1ccc(-n2c(CNc3ccc(C)cc3)nnc2SCC(=O)Nc2nc(-c3ccccc3)cs2)cc1 | ? | -0.8 | -0.9 | 24302* | 1.0
CC(=O)N1CCCc2cc(S(=O)(=O)NC(C(=O)NC(C)c3ccccc3)C(C)C)ccc21 (centres undefined) | -0.7 | -10.0 | -1.3 | 16474* | 0.7
N#CCCn1cc(C(N)=O)c(-c2ccc3ccccc3c2)n1 | 0.7 | 3.2 | -28.4 | 3976 | 18.7
Cc1nc(N2CCC(C)CC2)c2c(C)c(C(=O)Nc3ccc(C(F)(F)F)cc3)sc2n1 | 0.9 | -3.8 | -3.2 | 2020 | -1.1
CCOC(=O)c1[nH]c(C)c(C(=O)OCCN2C(=O)c3ccccc3C2=O)c1C | -2.0 | 1.6 | -4.6 | 20341* | -8.3
Cc1nc2ccc(NC(=S)NC3CC3)cc2nc1C | 1.7 | -1.2 | -5.2 | 2483 | -1.7
O=C1CCOc2cc(OCc3ccccc3)ccc21 | -4.0 | -1.2 | -5.8 | 21171* | 1.1
CCc1nnc(NC(=O)CCc2ccc(C)o2)s1 | 0.5 | 4.8 | -5.0 | 10756 | -2.9
O=C1/C(=C\c2ccncc2)N2CCC1CC2 | -1.5 | 3.7 | -35.1 | 6041 | -9.9
COc1cc(S(=O)(=O)N2CCOCC2)ccc1NC(=O)COC(=O)c1cc(OC)c(OC)c(OC)c1 | 3.1 | . | 13.0 | 4256 | -1.5
CCOc1ccccc1NC(=O)CSc1nnc(Cc2cccn2C)n1-c1ccc(F)cc1 | 0.2 | 3.6 | -5.8 | 6165 | -5.8
O=C(Nc1c2c(nn1-c1ccc(F)cc1)CS(=O)(=O)C2)C12CC3CC(CC(C3)C1)C2 | ? | -0.8 | -3.4 | 24380* | -1.7
COc1cc2c(C(=O)N3CCN(c4cccc(Cl)c4)CC3)cn(CC(C)C)c(=O)c2cc1OC | 3.0 | 0.8 | 38.0* | 4262 | 7.3
O=C(/C=C/c1ccc(-c2ccccc2[N+](=O)[O-])o1)c1ccc(F)cc1 | 17.3 | -2.8 | 4.2 | 7400 | 13.0
Cc1cc(N2CCOCC2)nc2ccc(NC(=O)CCC(=O)N3CCC(C)CC3)cc12 | 1.9 | -0.5 | 0.4 | 19171* | -2.5
S=C(NN=C(c1ccccc1)c1ccccn1)N(Cc1ccccn1)Cc1ccccn1 | 51.4* | . | 42.5* | 3806 | 43.0*
CCOC(=O)c1c(C)c(C(=O)NCc2cccs2)c(C)n1C | -8.1 | 0.2 | -8.8 | 17882* | -6.6
O=C(NCc1ccccc1)C(Cc1ccccc1)N1C(=O)C2C3CCC(C3)C2C1=O (centres undefined) | 8.8 | -2.8 | 9.7 | 16697* | -16.1
Cc1nc(Nc2ccc3c(c2)OCO3)c2oc3ccccc3c2n1 | ? | 3.6 | -5.1 | 24138* | -3.8
O=C1c2cccc3cccc(c23)C(=O)N1/N=C/c1c(O)n(-c2ccccc2)c(=O)[nH]c1=O | 0.3 | 6.5 | -1.2 | 4339 | -4.2
Nc1nc2c(nnn2Cc2ccc(Cl)c(Cl)c2)c(=O)[nH]1 | -0.2 | . | -2.3 | 3472 | -6.4
CCNC(=O)c1ccccc1NC(=O)C1CC(=O)N(C(C)C)C1 (centres undefined) | 2.4 | -3.3 | ? | 3297 | -3.4
N#Cc1ccc(-c2ccc(F)cc2)nc1Oc1ccccc1 | -1.1 | -3.2 | -1.2 | 9942 | 8.0
CN1CCc2nc(NC(=O)c3cccc(S(=O)(=O)N4CCc5ccccc54)c3)sc2C1 | 3.2 | 1.5 | 16.2 | 2765 | 5.3
Cc1ccc(CNC(=O)C(C)OC(=O)c2ccco2)cc1 (centres undefined) | ? | 0.0 | 3.5 | 22466* | 0.0
SMILES | BoNT-A LC inh2 | 3CLpro inhibitor | BoNT F protease | Autofluor counter | Anthrax LF prot
Clc1ccc(Cn2c(-c3cccnc3Cl)nc3ccccc32)cc1 | 1.2 | 4.4 | -0.3 | 8232 | -3.1
COc1ccc(NC(=O)c2ccccc2C)c(OC)c1 | -1.1 | 1.2 | 1.9 | 16437* | -2.2
COc1ccc(-c2nc(C#N)c(N3CCCCC3)o2)cc1 | 0.7 | 4.6 | 0.6 | 3499 | 7.6
CCOC(=O)c1sc2cccc(Cl)c2c1N | 1.4 | -9.8 | 6.2 | 4672 | -0.1
Cc1ccc(CNCC(O)(c2ccc(F)cc2)c2ccc(F)cc2)cc1 | ? | -10.0 | -12.8 | 22638* | -8.0
CCOC(=O)c1sc2cccc(F)c2c1N | ? | -7.7 | -0.2 | 22763* | -6.6
CC(=O)c1cccc(NC(=S)NC(=O)CC(C)(C)C)c1 | -3.7 | 3.4 | -7.9 | 25347* | -0.9
COc1ccc2[nH]c(=O)c(CN(Cc3cccnc3)C(=O)Nc3ccccc3)cc2c1 | -2.8 | -6.3 | -5.2 | 23007* | -3.8
CC(=O)Nc1ccc(Oc2cnc3ccccc3n2)cc1 | -0.3 | -3.1 | 0.7 | 24151* | -0.1
Cc1nnc(NC(=O)COc2ccc3c(C)cc(=O)oc3c2)s1 | -0.4 | 4.9 | -3.4 | 3694 | -0.8
CCN1CCCCC(=N/O)/C(=N/O)CCCC1 | -1.0 | 5.2 | 37.6* | 3542 | 5.1
